Values joined by “and” are separate entries in the source; they are usually repeats but may differ in a detail not shown here. Identical values can stand only once. About 83,000 compounds went through this panel and 20% of them were active in at least one assay; those are over-represented in the sample as a whole.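 Testing used 96-well plates and a 48-hour single-concentration exposure. Example: -40 means 40% of the starting cells died.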 Active and inactive are the calls of the source. How the source made its calls: active means growth percent below 10; inactive means the rest.
Experiments:
Test in all cases: NCI-60 one-dose screen, 48 h (100 = growth as untreated, 0 = no growth, -100 = all killed)
Details in all cases: 10 µM unless noted
HCT-15 colon = test system: HCT-15 colon
HT29 colon = test system: HT29 colon
SNB-75 CNS = test system: SNB-75 CNS
U251 CNS = test system: U251 CNS
PC-3 prostate = test system: PC-3 prostate
SK-MEL-5 melanoma = test system: SK-MEL-5 melanoma
UACC-62 melanoma = test system: UACC-62 melanoma
SK-MEL-28 melanoma = test system: SK-MEL-28 melanoma
SK-MEL-2 melanoma = test system: SK-MEL-2 melanoma
EKVX NSCLC = test system: EKVX NSCLC
SN12C renal = test system: SN12C renal
UO-31 renal = test system: UO-31 renal
TK-10 renal = test system: TK-10 renal
ACHN renal = test system: ACHN renal
CAKI-1 renal = test system: CAKI-1 renal
A498 renal = test system: A498 renal
CCRF-CEM leukemia = test system: CCRF-CEM leukemia
MOLT-4 leukemia = test system: MOLT-4 leukemia
LOX IMVI melanoma = test system: LOX IMVI melanoma

Row | Structure (SMILES) | growth (HCT-15 colon) | growth (HT29 colon) | growth (SNB-75 CNS) | growth (U251 CNS) | growth (PC-3 prostate) | growth (SK-MEL-5 melanoma) | growth (UACC-62 melanoma) | growth (SK-MEL-28 melanoma) | growth (SK-MEL-2 melanoma) | growth (EKVX NSCLC) | growth (SN12C renal) | growth (UO-31 renal) | growth (TK-10 renal) | growth (ACHN renal) | growth (CAKI-1 renal) | growth (A498 renal) | growth (CCRF-CEM leukemia) | growth (MOLT-4 leukemia) | growth (LOX IMVI melanoma)
1 | CCCCCCCCCCCCCCCCCCOP(=O)([O-])OC1CC[N+](C)(C)CC1 | -50% (active) and -67.9% (active) | 2.35% (active) and -29.9% (active) | 10.6% (inactive) and -41.7% (active) | -35.1% (active) and -68.1% (active) | -50.8% (active) and -75.1% (active) | 38.7% (inactive) and 20% (inactive) | 25.3% (inactive) and 37.2% (inactive) | 57.3% (inactive) | -14.6% (active) | 36.3% (inactive) and 41.5% (inactive) | 19.9% (inactive) and 24.9% (inactive) | -5.55% (active) and -40.1% (active) | -79.1% (active) and -93.8% (active) | 28.6% (inactive) and 23.9% (inactive) | -9.45% (active) and -42.7% (active) | -21.6% (active) and -25.3% (active) | -2.22% (active) and -53% (active) | -44.9% (active) and -49.8% (active) | 
2 | CN1c2ccccc2C(C)(C)C12C=Cc1cc(O)ccc1O2 (centres undefined) | 43.1% (inactive) | 55.9% (inactive) | 43.1% (inactive) | 52.9% (inactive) | 37.8% (inactive) | 43.2% (inactive) | 30.2% (inactive) | 64.5% (inactive) | 57.5% (inactive) | 105% (inactive) | 48.7% (inactive) | 60.6% (inactive) | 80.7% (inactive) | 73.3% (inactive) | 65.9% (inactive) |  | -16.8% (active) | -17.6% (active) | 47.2% (inactive)
3 | O=C(Nc1ccc(F)cc1)ON=C1CCCCC1 | 97% [100 µM] (inactive) | 103% [100 µM] (inactive) | 85% [100 µM] (inactive) | 102% [100 µM] (inactive) | 89.5% [100 µM] (inactive) | 99.6% [100 µM] (inactive) |  | 108% [100 µM] (inactive) | 102% [100 µM] (inactive) | 111% [100 µM] (inactive) | 100% [100 µM] (inactive) | 92.2% [100 µM] (inactive) | 101% [100 µM] (inactive) | 97.9% [100 µM] (inactive) | 79.3% [100 µM] (inactive) |  | 97.2% [100 µM] (inactive) | 95.3% [100 µM] (inactive) | 
4 | CNc1ccc2c(c1)c1ccccc1n2C | 104% (inactive) | 115% (inactive) | 98.7% (inactive) | 95.9% (inactive) | 96% (inactive) | 101% (inactive) |  | 117% (inactive) | 103% (inactive) | 106% (inactive) | 102% (inactive) | 92.4% (inactive) | 97.9% (inactive) | 114% (inactive) | 98.9% (inactive) | 88.8% (inactive) | 109% (inactive) | 88.1% (inactive) | 99.9% (inactive)
5 | O=C(/C=C\c1ccccc1)N1c2ccccc2CC1c1c[nH]c2ccccc12 (centres undefined) | 55.7% (inactive) | 21.8% (inactive) | 62.4% (inactive) | 74.1% (inactive) | 53.6% (inactive) | 87.6% (inactive) |  | 88.8% (inactive) | 61.3% (inactive) | 66% (inactive) | 74.3% (inactive) | 40.1% (inactive) | 77.8% (inactive) | 79.4% (inactive) | 62.8% (inactive) | 54.2% (inactive) | 68.6% (inactive) | 44.3% (inactive) | 
6 | C[n+]1c(/C=C/c2ccc([N+](=O)[O-])cc2)ccc2ccccc21 | 98.6% (inactive) | 104% (inactive) | 92.5% (inactive) | 99.6% (inactive) | 90% (inactive) | 97.9% (inactive) |  | 121% (inactive) |  | 62.8% (inactive) | 102% (inactive) | 63.3% (inactive) | 112% (inactive) | 116% (inactive) | 81.3% (inactive) | 92.4% (inactive) | 112% (inactive) | 90.7% (inactive) | 92.3% (inactive)
7 | Cc1ccc(NS(=O)(=O)c2ccc(C)cc2)cc1 | 101% (inactive) and 104% (inactive) | 101% (inactive) and 90.4% (inactive) | 87.7% (inactive) and 102% (inactive) | 96.9% (inactive) and 86.6% (inactive) | 97.7% (inactive) and 94% (inactive) | 97.8% (inactive) and 95.3% (inactive) |  | 116% (inactive) and 110% (inactive) | 101% (inactive) and 79.6% (inactive) | 96.3% (inactive) | 105% (inactive) and 99.8% (inactive) | 93% (inactive) and 79.3% (inactive) | 104% (inactive) and 91.5% (inactive) | 113% (inactive) and 96.6% (inactive) | 90.9% (inactive) and 96% (inactive) | 92.8% (inactive) and 93.4% (inactive) | 92.3% (inactive) and 97.2% (inactive) | 94% (inactive) and 98.5% (inactive) | 99.2% (inactive) and 96% (inactive)
8 | CC1=CC(O)C2CC1C2(C)C (centres undefined) | 104% (inactive) and 112% (inactive) | 88.2% (inactive) and 98.1% (inactive) | 84.6% (inactive) and 95.3% (inactive) | 100% (inactive) and 110% (inactive) | 94.9% (inactive) and 86.4% (inactive) | 103% (inactive) and 104% (inactive) | 101% (inactive) and 105% (inactive) | 107% (inactive) and 115% (inactive) | 92.8% (inactive) | 97.7% (inactive) and 104% (inactive) | 102% (inactive) and 108% (inactive) | 93.8% (inactive) and 73.6% (inactive) | 102% (inactive) and 98.1% (inactive) | 103% (inactive) and 118% (inactive) | 94.4% (inactive) and 85.8% (inactive) | 91% (inactive) and 92.7% (inactive) | 106% (inactive) and 105% (inactive) | 91.9% (inactive) and 93.3% (inactive) | 
9 | Oc1c(Cl)cc(Cl)c2cccnc12 | 44.6% (inactive) and 30.1% (inactive) | 63% (inactive) and 90.4% (inactive) | 82.6% (inactive) and 46.2% (inactive) | 35.5% (inactive) | 50.5% (inactive) and 30.9% (inactive) | 33.2% (inactive) and 28.1% (inactive) | 58.2% (inactive) and 49.3% (inactive) | 83.2% (inactive) and 65.5% (inactive) | 80% (inactive) and 60.3% (inactive) | 58.9% (inactive) and 51.5% (inactive) | 57.3% (inactive) | 42.8% (inactive) and 24.9% (inactive) | 53% (inactive) and 107% (inactive) | 42% (inactive) | 46.3% (inactive) and 51.3% (inactive) |  | 31% (inactive) and 36.4% (inactive) | 37.1% (inactive) and 35.7% (inactive) | 32.5% (inactive) and 39.4% (inactive)
10 | C=CCOc1ccc(N=NC(C#N)C#N)cc1 | 56.9% (inactive) | 72.7% (inactive) | 74.3% (inactive) | 84.6% (inactive) | 70.4% (inactive) | 91.8% (inactive) | 47.7% (inactive) | 65.1% (inactive) | 87.3% (inactive) | 92.6% (inactive) | 85.7% (inactive) | 41.4% (inactive) | 62.6% (inactive) | 36% (inactive) | 25.6% (inactive) |  | 13.6% (inactive) | 19.5% (inactive) | 26% (inactive)
11 | O=C1c2ccccc2C(=O)c2sc(Nc3ccc(Cl)cc3)nc21 | -68.7% (active) | 92.5% (inactive) | 33.1% (inactive) | 4.35% (active) | 2.24% (active) | 13% (inactive) | 18.4% (inactive) | -9.35% (active) | 35.9% (inactive) | 53.6% (inactive) | -80.3% (active) | 21.7% (inactive) | 174% (inactive) | -23.4% (active) | 75% (inactive) |  | 13.1% (inactive) | 6.68% (active) | -85.8% (active)
